# Test results from PMC7862700, “An all-to-all approach to the identification of sequence-specific readers for epigenetic DNA modifications on cytosine”.
# Legend:
# Assay in all cases: DAPPL (digital affinity profiling via proximity ligation, sequencing); 10 mM Tris-HCl pH 7.5, 50 mM NaCl, 1 mM DTT, 4% glycerol, room temperature, 30 min; GST-TFs on glutathione beads, 16-mer random dsDNA library, 0.1% formaldehyde crosslink after washing; high values mean tight binding
# Details in all cases: protein: recombinant; tags: N-terminal GST; dsDNA, one strand shown
# ETV1 = ETV1 (Homo sapiens, UniProt P50549 1-477)
# Outline: (§1)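 Beads coated with glutathione captured GST-fused human transcription factors that had been expressed in yeast, and the factors were then given DNA barcodes and pooled with a tag-only sample. The pools were incubated with 200 nmole of a random double-stranded 16-mer DNA library in Tris/NaCl/DTT/glycerol buffer for 30 min at room temperature, washed, crosslinked with 0.1% formaldehyde and proximity-ligated with BsaI/T4 ligase at 37 °C for 1 h. PCR amplification and Illumina NextSeq500 sequencing came last. Binding signal is each hexamer's read frequency for a factor divided by its frequency for the tag-only sample.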
# ERF = target: T1, ERF (Homo sapiens, UniProt P50548 1-548)
# T1 sequence: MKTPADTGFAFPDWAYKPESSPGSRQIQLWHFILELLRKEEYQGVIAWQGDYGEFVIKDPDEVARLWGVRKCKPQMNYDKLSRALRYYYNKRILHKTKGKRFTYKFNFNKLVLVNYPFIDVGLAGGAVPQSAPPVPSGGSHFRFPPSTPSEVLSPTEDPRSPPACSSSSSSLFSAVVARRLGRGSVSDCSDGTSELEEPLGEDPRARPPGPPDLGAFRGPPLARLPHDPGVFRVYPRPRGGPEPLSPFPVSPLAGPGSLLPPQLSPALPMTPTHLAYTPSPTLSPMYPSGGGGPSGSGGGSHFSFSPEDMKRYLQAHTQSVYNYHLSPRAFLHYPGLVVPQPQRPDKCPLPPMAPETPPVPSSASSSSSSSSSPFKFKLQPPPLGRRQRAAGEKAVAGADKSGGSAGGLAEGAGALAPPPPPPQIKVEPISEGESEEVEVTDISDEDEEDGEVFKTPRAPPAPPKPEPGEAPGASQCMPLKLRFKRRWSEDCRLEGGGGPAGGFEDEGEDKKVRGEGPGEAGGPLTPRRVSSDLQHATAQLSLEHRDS
# Outline: as §1
# ETV3L = target: T2, ETV3L (Homo sapiens, UniProt Q6ZN32 1-361)
# T2 sequence: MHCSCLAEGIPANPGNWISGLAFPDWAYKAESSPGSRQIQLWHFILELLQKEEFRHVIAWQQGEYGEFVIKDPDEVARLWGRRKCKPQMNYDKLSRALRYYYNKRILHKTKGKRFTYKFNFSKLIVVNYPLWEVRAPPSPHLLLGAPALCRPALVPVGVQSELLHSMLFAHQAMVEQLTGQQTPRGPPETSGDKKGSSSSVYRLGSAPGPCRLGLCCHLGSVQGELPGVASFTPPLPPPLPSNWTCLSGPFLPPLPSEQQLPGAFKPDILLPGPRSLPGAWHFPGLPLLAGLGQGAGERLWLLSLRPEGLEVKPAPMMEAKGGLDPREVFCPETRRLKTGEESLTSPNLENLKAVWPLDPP
# Outline: as §1
# ETS2 = target: T3, ETS2 (Homo sapiens, UniProt P15036 1-469)
# T3 sequence: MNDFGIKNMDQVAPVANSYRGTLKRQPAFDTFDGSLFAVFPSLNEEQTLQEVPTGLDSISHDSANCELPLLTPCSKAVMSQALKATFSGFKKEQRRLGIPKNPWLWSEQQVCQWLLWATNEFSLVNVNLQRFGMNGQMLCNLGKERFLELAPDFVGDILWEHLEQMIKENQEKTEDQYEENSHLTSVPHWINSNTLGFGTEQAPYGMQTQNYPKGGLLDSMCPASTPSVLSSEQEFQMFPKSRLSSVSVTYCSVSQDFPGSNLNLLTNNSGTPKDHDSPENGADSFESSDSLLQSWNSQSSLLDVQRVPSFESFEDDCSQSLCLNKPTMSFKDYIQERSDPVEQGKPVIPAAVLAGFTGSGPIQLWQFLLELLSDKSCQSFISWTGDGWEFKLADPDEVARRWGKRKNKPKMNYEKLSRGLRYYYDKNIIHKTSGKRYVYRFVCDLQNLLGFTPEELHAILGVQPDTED
# Outline: as §1
# SPDEF = target: T4, SPDEF (Homo sapiens, UniProt O95238 1-335)
# T4 sequence: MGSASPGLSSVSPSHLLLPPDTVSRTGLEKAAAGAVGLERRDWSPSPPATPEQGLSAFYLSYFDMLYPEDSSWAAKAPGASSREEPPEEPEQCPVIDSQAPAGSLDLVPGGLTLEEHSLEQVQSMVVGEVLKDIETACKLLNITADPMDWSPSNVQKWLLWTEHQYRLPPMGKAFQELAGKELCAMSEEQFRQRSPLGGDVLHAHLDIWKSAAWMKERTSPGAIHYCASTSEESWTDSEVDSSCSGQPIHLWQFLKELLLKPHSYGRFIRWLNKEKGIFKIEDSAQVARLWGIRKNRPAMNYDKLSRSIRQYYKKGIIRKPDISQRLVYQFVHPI
# Outline: as §1
# ETV7 = target: T5, ETV7 (Homo sapiens, UniProt Q9Y603 1-341)
# T5 sequence: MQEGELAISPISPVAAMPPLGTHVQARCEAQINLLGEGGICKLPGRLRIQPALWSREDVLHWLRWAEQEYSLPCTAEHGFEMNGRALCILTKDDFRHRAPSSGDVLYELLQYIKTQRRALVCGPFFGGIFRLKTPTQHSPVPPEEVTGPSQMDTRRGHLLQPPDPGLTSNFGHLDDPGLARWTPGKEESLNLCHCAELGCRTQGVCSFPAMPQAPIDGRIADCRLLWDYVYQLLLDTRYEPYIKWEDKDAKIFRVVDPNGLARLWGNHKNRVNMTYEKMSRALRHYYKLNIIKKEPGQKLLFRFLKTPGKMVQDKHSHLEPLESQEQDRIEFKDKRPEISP
# Outline: as §1
# ELF5 = target: T6, ELF5 (Homo sapiens, UniProt Q9UKW6-2 1-255)
# T6 sequence: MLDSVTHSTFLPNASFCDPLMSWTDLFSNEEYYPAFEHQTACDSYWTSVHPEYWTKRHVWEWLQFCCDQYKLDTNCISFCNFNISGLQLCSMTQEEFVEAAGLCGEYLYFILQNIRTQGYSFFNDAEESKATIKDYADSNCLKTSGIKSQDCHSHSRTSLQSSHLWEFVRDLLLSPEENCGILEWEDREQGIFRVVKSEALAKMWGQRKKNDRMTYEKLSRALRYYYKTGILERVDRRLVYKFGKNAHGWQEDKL
# Outline: as §1
# ETV3 = target: T7, ETV3 (Homo sapiens, UniProt P41162-2 1-143)
# T7 sequence: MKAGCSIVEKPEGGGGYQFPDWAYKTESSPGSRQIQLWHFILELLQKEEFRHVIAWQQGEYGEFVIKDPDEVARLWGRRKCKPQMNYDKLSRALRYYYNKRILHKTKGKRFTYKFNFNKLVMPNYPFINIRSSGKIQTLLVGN
# Outline: as §1
# ETV6 = ETV6 (Homo sapiens, UniProt P41212 1-452)
# Outline: as §1
# ETV6, sequence (P41212 whole entry): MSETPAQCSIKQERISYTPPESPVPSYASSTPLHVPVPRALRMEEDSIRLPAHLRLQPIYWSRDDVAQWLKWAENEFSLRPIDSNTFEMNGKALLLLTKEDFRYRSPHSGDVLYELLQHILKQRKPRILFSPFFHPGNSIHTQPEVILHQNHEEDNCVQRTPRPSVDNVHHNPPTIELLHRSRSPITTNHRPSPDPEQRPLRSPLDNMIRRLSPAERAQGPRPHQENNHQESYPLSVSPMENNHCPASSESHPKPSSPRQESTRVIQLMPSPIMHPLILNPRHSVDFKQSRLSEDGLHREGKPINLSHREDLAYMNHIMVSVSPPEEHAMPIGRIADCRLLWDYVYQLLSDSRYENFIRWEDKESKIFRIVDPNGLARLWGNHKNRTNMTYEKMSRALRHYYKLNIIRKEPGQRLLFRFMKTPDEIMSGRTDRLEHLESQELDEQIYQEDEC
# ETV1, sequence (P50549 whole entry, the tested form may be a part): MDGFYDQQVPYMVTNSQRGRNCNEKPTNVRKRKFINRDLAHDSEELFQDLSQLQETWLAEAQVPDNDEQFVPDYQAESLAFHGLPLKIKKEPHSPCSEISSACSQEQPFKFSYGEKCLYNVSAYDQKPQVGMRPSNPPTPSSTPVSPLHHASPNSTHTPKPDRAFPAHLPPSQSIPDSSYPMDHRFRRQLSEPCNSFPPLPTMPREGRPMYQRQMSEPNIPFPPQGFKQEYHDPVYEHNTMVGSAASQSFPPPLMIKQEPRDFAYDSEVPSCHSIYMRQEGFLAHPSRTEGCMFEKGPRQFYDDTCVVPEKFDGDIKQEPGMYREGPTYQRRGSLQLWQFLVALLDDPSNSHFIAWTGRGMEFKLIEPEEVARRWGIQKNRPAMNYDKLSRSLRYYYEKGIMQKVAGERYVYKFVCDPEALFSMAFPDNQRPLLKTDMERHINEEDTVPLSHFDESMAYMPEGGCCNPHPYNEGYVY
sequence,measurement,setting,value
TATGCA,binding signal,ETV1,"1.19 fold enrichment (6-mer frequency, TF over GST control)"
same,binding signal,ERF,"1.25 fold enrichment (6-mer frequency, TF over GST control)"
same,binding signal,ETV3L,"1.27 fold enrichment (6-mer frequency, TF over GST control)"
same,binding signal,ETS2,"1.29 fold enrichment (6-mer frequency, TF over GST control)"
same,binding signal,SPDEF,"1.36 fold enrichment (6-mer frequency, TF over GST control)"
same,binding signal,ETV7,"1.18 fold enrichment (6-mer frequency, TF over GST control)"
same,binding signal,ELF5,"1.23 fold enrichment (6-mer frequency, TF over GST control)"
same,binding signal,ETV3,"1.33 fold enrichment (6-mer frequency, TF over GST control)"
same,binding signal,ETV6,"1.15 fold enrichment (6-mer frequency, TF over GST control)"
